Shown are actives, neighbours in structure and some others; about 21% of the full set was active somewhere.
Sm TGR inh: blocks Schistosoma mansoni thioredoxin glutathione reductase. purified TGR, DTNB reduction, TNB absorbance 405 nm. Potency, µM (doses to about 114 µM), hits mostly inhibitors. Q962Y6. 3% of 360,000 active; note: nearly all actives have a fitted effect of over 60% in size
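First, TGR (20 nM dispensed) and NADPH were mixed with compound. Second, a 15 min room-temperature incubation followed. Third, further NADPH and then DTNB were added to start the reaction. Finally, TNB absorbance was monitored kinetically.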
Pf growth 48h: P. falciparum growth inhibition at 48 hours (one generation); P. falciparum luciferase growth in erythrocytes, 48 h; Potency, µM (titrated, usually from 28.7 µM), actives largely listed as inhibitors; 5.9% of 310,000 active
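Here the parasites carry a stable luciferase gene and grow inside erythrocytes in Albumax-based RPMI medium with compound for one erythrocytic cycle. Activity is scored as loss of luminescent signal.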
NS1 inh: blocks influenza NS1 protein function | Potency, µM (series often up to 46.1 µM) | 0.4% of 270,000 active; calls by dose curve; note: actives are rising curves; nearly all actives have a fitted effect of over 50% in size
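S. cerevisiae expressing influenza A NS1, grown in glucose, washed, then diluted 1:100 into pH 6.0 -URA galactose medium with 23 nl compound. Growth recovery read as OD600; NS1-free strain serves as control.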
Shiga inhibitor: Shiga toxin inhibition; Vero cells, Shiga toxin protein synthesis inhibition reporter; inhibition, % at 38.7 µM; 9.2% of 290,000 active; AID 2315; in the data active = inhibition mostly above about 28%, no sharp cut-off; inactive = mostly below about 43%
Cycloheximide cs: counter-screen for Shiga toxin inhibitors: cycloheximide protein synthesis inhibition; 12% of 300,000 active; cell reporter, cycloheximide protein synthesis inhibition counterscreen; max response, %; in the data active = max response mostly above about 13%, no sharp cut-off; inactive = mostly below about 14%; note: read at 38.3 µM for the half of the compounds with a filed dose
Pf growth 96h: P. falciparum growth inhibition at 96 hours; P. falciparum luciferase reporter growth, 96 h; Potency, µM (doses to about 28.7 µM), hits mostly inhibitors; 6.9% of 320,000 active; AID 504834
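Delayed-death screen, second-generation endpoint: infected erythrocytes, 2% hematocrit, 0.05% parasitemia final; 96 hours at 37 C, 5% CO2; luciferase detection reagent; luminescence decrease equals reduced growth.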
Of the large screens only hits and unclear results are named; the others gave an inactive call. Unless noted, calls come from the whole dose curve; as a rule, active = well fitted curve in the direction sought with a large enough effect; inconclusive = small, poorly fitted or top-dose-only effect, or another doubt; inactive = no such curve, though single readings can be large; an effect the other way counts as inactive or inconclusive.

CN1CCN(C2CCN(Cc3ccc(O)c4ncccc34)CC2)CC1	Sm TGR inh 1.58µM, Pf growth 48h inconclusive, Pf growth 96h inconclusive (no result: NS1 inh, Shiga inhibitor, Cycloheximide cs)
CCCCCCCC[n+]1cccc(C(=O)N(CC)CC)c1	Pf growth 48h inconclusive, Pf growth 96h 8.28µM
Cc1ccc(C2C(C#N)=C(N)N(c3cccnc3)C3=C2C(=O)CCC3)c(C)c1 (stereo unspecified)	Pf growth 48h inconclusive (no result: Sm TGR inh)
CC(=O)NCCC(=O)N1CCc2c([nH]c3ccccc23)C1c1cccc(Cl)c1 (stereo unspecified)	none
O=C(CN1CCN(C(=O)c2ccco2)CC1)Nc1cccc(S(=O)(=O)N2CCCC2)c1	Pf growth 48h inconclusive, Pf growth 96h 10.4µM (no result: NS1 inh, Shiga inhibitor, Cycloheximide cs)
COCCNc1c2c(nc3c(-c4ccccc4)c(C)nn13)CCC2	Pf growth 48h inconclusive, Pf growth 96h inconclusive
COC(=O)CNc1c(-c2ccccn2)nc2ccc(Br)cn12	Sm TGR inh 40µM, Shiga inhibitor 49, Cycloheximide cs 36
O=C(NC(C(=O)N/N=C/c1c2ccccc2cc2ccccc12)c1n[nH]c(=O)c2ccccc12)c1ccccc1 (stereo unspecified)	Pf growth 48h 12µM, Pf growth 96h 13µM
O=C1CCCc2c1cc(-c1ccccc1)n2-c1ccccc1	none
Cc1cccn2c(=O)c3cc(C(=O)NC(C)(C)C)n(C)c3nc12	none (no result: Pf growth 48h, NS1 inh, Shiga inhibitor, Cycloheximide cs, Pf growth 96h)
O=C(COc1ccc(F)cc1)N1CCC(Cc2ccccc2)CC1	Pf growth 48h inconclusive, Cycloheximide cs 14
O=C(N/N=C(\c1ccccc1)c1cccnc1)c1cc(O)ccc1O	Sm TGR inh 39.8µM
CCCC(=O)NC(=S)Nc1ccc(NC(=O)c2cccs2)cc1	Sm TGR inh inconclusive, Pf growth 48h inconclusive, Cycloheximide cs 12 (no result: Pf growth 96h)
C1CCC(C(CC2CCCCN2)C2CCCCC2)CC1 (stereo unspecified)	Pf growth 48h 3.7µM, Pf growth 96h 4.1µM
COc1ccc(C(=O)NCCn2ccc3ccccc32)cc1	Pf growth 48h inconclusive, Cycloheximide cs 13
CSc1ccccc1NC(=O)CN(C)Cc1c(O)ccc2ccccc12	Sm TGR inh 0.79µM
CC(C)N(C)C(=O)C(=O)c1cccn1-c1cccc(Cl)c1C#N	none (no result: Sm TGR inh)
CCOc1ccc(CNC(=O)CCS(=O)(=O)Cc2ccccc2C)cc1OC	Pf growth 48h inconclusive, Pf growth 96h 9.3µM (no result: NS1 inh)
COc1ccc(NC(=O)COC(=O)CCCC2=NS(=O)(=O)c3ccccc3N2)cc1	Pf growth 96h inconclusive
Cc1nnc(N/N=C/c2ccc(O)c([N+](=O)[O-])c2)[nH]c1=O	Pf growth 96h inconclusive
O=C(c1nc2ccc(Cl)cn2c1CN1CCCC1)N1CCc2ccccc2C1	Sm TGR inh 40µM, Pf growth 48h inconclusive, Pf growth 96h inconclusive
Cc1nnc(SCC(=O)c2ccc([N+](=O)[O-])cc2)s1	Pf growth 96h inconclusive
Cc1ccc(NC(=O)Cn2cc(C(=O)C3CCCCC3)c3ccccc32)cc1	none (no result: Pf growth 48h, NS1 inh, Shiga inhibitor, Cycloheximide cs, Pf growth 96h)
COc1cccc(NC(=O)c2ccn(C)n2)c1	Shiga inhibitor 72, Cycloheximide cs 41
O=c1[nH]c2cc3c(cc2cc1C(c1nnnn1C1CCCCC1)N1CCSCC1)OCCO3 (stereo unspecified)	Pf growth 48h 13µM
CCOc1cc(/C=C/C(=O)Nc2ccc(C(=O)NCCN(CC)CC)cc2)ccc1OCC(C)C	Pf growth 48h 2.62µM, Pf growth 96h 0.522µM (no result: NS1 inh)
Cc1cccc(-c2noc(CCC(=O)Nc3ccccc3)n2)c1	none (no result: Pf growth 96h)
Cc1ccccc1NC(=O)c1ccc(CNS(=O)(=O)c2ccc3c(c2)C(C)(C)C(=O)N3C)cc1	none (no result: Pf growth 48h, NS1 inh, Shiga inhibitor, Cycloheximide cs, Pf growth 96h)
CC1CCCC(C)N1NC(=S)Nc1ccc(OC(F)F)cc1 (stereo unspecified)	Pf growth 48h inconclusive
CCn1ncc(Br)c1C(=O)Nc1cc(C)cc(C)c1	none
CCN(CC)c1ccc(/C=N/NC(=O)c2cccc(N3CCCC3=O)c2)cc1	Pf growth 48h inconclusive, Shiga inhibitor 42, Cycloheximide cs 23 (no result: Sm TGR inh)
COc1ccc(C=Nc2cccnc2N)cc1	Cycloheximide cs 24 (no result: Shiga inhibitor)
O=C(CSc1nnc(COc2ccc(Cl)cc2)o1)N1CCCCC1	none
c1cncc(C(c2nnnn2C2CCCC2)N2CCCC2)c1 (stereo unspecified)	Pf growth 96h 9.28µM
C/C(CCN1CCCCc2nc(C)c(C)cc21)=N\O[C@@H](C)CN1CCCCc2nc(C)c(C)cc21	Pf growth 48h 13.1µM, Pf growth 96h 11.7µM
COc1ccccc1C(C)Nc1ccc(S(=O)(=O)N2CCN(C)CC2)cc1[N+](=O)[O-] (stereo unspecified)	Pf growth 48h 12µM, Pf growth 96h 17µM (no result: NS1 inh, Shiga inhibitor, Cycloheximide cs)
O=C(Nc1nc2ccccc2s1)c1cc(-c2ccccc2)nn1-c1ccccc1	NS1 inh inconclusive, Shiga inhibitor 24, Cycloheximide cs 26, Pf growth 96h inconclusive
O=C(NC1CCCCC1)Oc1cccc2ccccc12	none
CCc1nc(SCCO)c2oc3ccccc3c2n1	Pf growth 48h inconclusive
COc1ccccc1NC(=O)c1nn(C)c2c1CS(=O)(=O)c1ccccc1-2	none (no result: Pf growth 48h, NS1 inh, Shiga inhibitor, Cycloheximide cs, Pf growth 96h)
C=CCOc1c(Cl)cc(CNc2ccc(N(C)C)cc2)cc1OC	Sm TGR inh 18µM, Pf growth 48h inconclusive, Cycloheximide cs 42, Pf growth 96h inconclusive
Cc1cc(NC(=O)Cn2c(=O)c3c(ncn3CC(C)C)n(Cc3ccccc3)c2=O)no1	Pf growth 48h 8.3µM, Pf growth 96h 4.7µM
COc1ccc(Cc2nc(-c3ccc(-n4cccc4)cc3)no2)cc1OC	Pf growth 96h inconclusive
CC(C)C(=O)Nc1cccc(-c2nc3ccccc3o2)c1	none (no result: Pf growth 96h)
CCc1cccc(C)c1NC(=O)CCNC(=O)c1cccc(C)c1	none
COc1cc(/C=N/NC(=O)c2cccnc2)ccc1OS(=O)(=O)c1cc(C)ccc1C	Pf growth 48h inconclusive, Cycloheximide cs 17, Pf growth 96h inconclusive
COc1ccc([C@H]2CC(=O)C=C(c3ccc(CNC(=O)OC(C)(C)C)cc3)C2)cc1	Pf growth 48h 12µM, Pf growth 96h 5.9µM (no result: NS1 inh, Shiga inhibitor, Cycloheximide cs)
CC(=O)Nc1ccc(S(=O)(=O)NC2=C(N3CCN(c4ccc(F)cc4)CC3)C(=O)c3ccccc3C2=O)cc1	Sm TGR inh inconclusive, Pf growth 48h 0.74µM (no result: Pf growth 96h)
CN(C)/C=C1\C(=O)ON=C1c1ccccc1	none (no result: NS1 inh)
CC(C)(C)NC(=O)c1cccc(NC(=O)Cc2cccs2)c1	none
Nc1ccc(Cl)c(-c2nc3ncccc3o2)c1	Shiga inhibitor 59, Cycloheximide cs 43
Cc1ccccc1-c1ccc(C(=O)Nc2cccc(F)c2)o1	Sm TGR inh inconclusive, Shiga inhibitor 50, Cycloheximide cs 47
COc1cc(CNCc2ccccn2)ccc1OCC(N)=O	NS1 inh inconclusive
O=C(Nc1cccc(F)c1)c1ccc(-c2ccccc2C(F)(F)F)o1	Sm TGR inh inconclusive, Pf growth 48h inconclusive, Shiga inhibitor 50, Cycloheximide cs 31, Pf growth 96h 15µM
CCCC[C@H]1C(=O)O[C@H](C)[C@H](NC(=O)c2cccc(NC=O)c2OC)C(=O)O[C@@H](C)[C@@H]1OC(=O)CC(C)C	none (no result: Sm TGR inh, Pf growth 48h, NS1 inh, Pf growth 96h)
COc1ccccc1CNC(=S)NC1CCCC1	Pf growth 96h inconclusive
COc1ccc(CNC(=O)c2cc(COc3c(F)cccc3F)on2)cc1OC	Pf growth 48h inconclusive, Pf growth 96h inconclusive
Cc1ccc(NC(=O)C(=O)NN=C2CCCC2)cc1C	Cycloheximide cs 10
Cc1ccc(-c2csc(N3CCN(c4cc5c(cc4Cl)nc(C)n5CCN4CCCCC4)CC3)n2)cc1	Pf growth 48h inconclusive, Pf growth 96h 2.08µM

High-throughput results as filed in PubChem BioAssay.
